This passage reports z-score and composite z-score results from PubChem BioAssay.

Structures are written as SMILES. Calls of active or inactive are those of the source.

Experiment [1] in a line: compound effects on differentiated 3T3-L1 adipocyte viability – cell-based, 3T3-L1 adipocytes, calcein-AM fluorescence, 48 h, basal, profiling panel (AID 1163). As to conditions: 3T3-L1 adipocytes viability, higher = more signal.
Experiment [2] can be described thus: compound effects on hepatocellular carcinoma cell viability – HepG2, calcein-AM fluorescence, 48 h, basal, profiling panel (AID 1164). To be noted: higher = more signal.
Experiment [3] in a line: compound effects on multiple myeloma cell viability – MM1S, calcein-AM fluorescence, 48 h, basal, profiling panel (AID 1165). As to conditions: higher = more signal.
Experiment [4] is described as follows: calcein-AM signal in unstimulated myeloma cells – cell-based, calcein-AM fluorescence, 48 h, PK04 Diversity Set, profiling panel (AID 1166).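 Note: cells grown under basal conditions without added stimulus.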 As to conditions: RPMI8226 myeloma viability, higher = more signal.
Experiment [5] is described as follows: JC-1 mitochondrial signal, unstimulated HepG2 cells – cell-based, JC-1 fluorescence, 24 h, 100 nL compound, profiling panel (AID 1167). As to conditions: HepG2 mitochondrial potential, higher = more signal.
Experiment [6] can be described thus: JC-1 mitochondrial signal, unstimulated adipocytes – cell-based, JC-1 fluorescence, 3T3-L1 adipocytes, 24 h, 100 nL compound, profiling panel (AID 1168). As to conditions: JC-1 mitochondrial fluorescence, higher = more signal, called active from +8 up or from −8 down.
A short description of experiment [7]: JC-1 mitochondrial signal, unstimulated myeloma cells – cell-based, JC-1 fluorescence, RPMI8226, 24 h, 100 nL compound, profiling panel (AID 1169). To be noted: JC-1 mitochondrial potential fluorescence, higher = more signal.
Experiment [8] can be described thus: JC-1 mitochondrial signal, unstimulated MM1S myeloma – cell-based, JC-1 fluorescence, 24 h, 100 nL compound, profiling panel (AID 1170). To be noted: MM1S mitochondrial potential, higher = more signal.
A short description of experiment [9]: resazurin metabolic signal in A549 cells – cell-based, resazurin fluorescence, 24 h, PK04 Diversity Set, profiling panel (AID 1171). As to conditions: A549 viability, higher = more signal, called active from +8 up or from −8 down. On the technique in general: Resazurin is reduced to fluorescent resorufin, in cell work by metabolically active cells.
Experiment [10] can be described thus: resazurin metabolic signal in HepG2 cells – cell-based, resazurin fluorescence, 24 h, PK04 Diversity Set, profiling panel (AID 1172). As to conditions: HepG2 viability, higher = more signal.
A short description of experiment [11]: budding yeast growth changes without added modifier – OD600, strain BY4716, 24 h, basal condition, primary screen (AID 1173). As to conditions: S. cerevisiae BY4716 growth, OD600, 24 h; higher = more signal, called active from +8 up or from −8 down.
The nature of experiment [12]: viability profiling in MM1S myeloma cells – cell-based, resazurin fluorescence, basal, 24 h, PK04 Diversity Set, profiling panel (AID 1174). To be noted: higher = more signal, called active from +8 up or from −8 down.
Experiment [13] addresses Dihydroorotate dehydrogenase (quinone), mitochondrial (Plasmodium falciparum (isolate 3D7)) (UniProt Q08210). In words: inhibition of P. falciparum DHODH – biochemical, C-terminal His tag, absorbance 600 nm, primary screen (AID 1175).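 Note: recombinant parasite enzyme with a five histidine tag at its C terminus.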 To be noted: PfDHODH enzyme, DCIP absorbance 600 nm; higher = more signal, called active from +8 up or from −8 down.
Experiment [14] in a line: growth modulation of vineyard yeast isolate – strain RM11-1a, OD600, basal, 24 h, primary screen (AID 1177).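 Note: cultures grown under basal conditions with no added stressor.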 As to conditions: S. cerevisiae RM11-1a growth, OD600, 24 h; higher = more signal, called active from +8 up or from −8 down.
Experiment [15] in a line: growth of efflux-deficient E. coli DRC39 – strain DRC39, OD650, 24 h, E. coli filamentation inducers, primary screen (AID 1178).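 Note: growth measured as culture turbidity by optical density at 650 nm.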 As to conditions: E. coli DRC39 acrAB, higher = more signal, called active from +8 up or from −8 down.
Experiment [16] in a line: growth of efflux-deficient E. coli DRC39 – strain DRC39, OD650, 48 h, E. coli filamentation inducers, primary screen (AID 1179).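 Note: screen aims at cell division blockers that make cells filament.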 As to conditions: E. coli DRC39 delta-acrAB growth, higher = more signal, called active from +8 up or from −8 down.
Experiment [17] is described as follows: viability profiling in RPMI8226 myeloma cells – cell-based, resazurin fluorescence, basal, 24 h, PK04 Diversity Set, profiling panel (AID 1180).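 Note: RPMI8826 multiple myeloma cell line at 5000 cells per well.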 To be noted: higher = more signal.
Experiment [18] concerns the target E3 ubiquitin-protein ligase XIAP (Homo sapiens) (UniProt P98170). In words: small molecules binding XIAP protein – biophysical, small-molecule microarray, fluorescence 635 nm, primary screen (AID 1181).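 Note: score merges 667 nm emission and signal to noise over triplicate slides.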 To be noted: higher = more signal.
Experiment [19] concerns XIP peptide (Xip251-270) binding. Description: XIP fragment 251-270 binding compounds – biochemical, small-molecule microarray, fluorescence 635/667 nm, 0.1 µg/mL protein, primary screen (AID 1182). To be noted: fluorescent protein binding, 635 nm, higher = more signal, called active from +8 up or from −8 down.
The next experiment concerns XIP peptide (Xip251-270). Description: compounds binding XIP fragment 251-270 – biochemical, small-molecule microarray, fluorescence 635/667 nm, 0.5 µg/mL protein, primary screen (AID 1183). As to conditions: fluorescence 635 nm, higher = more signal.

Chain of E3 ubiquitin-protein ligase XIAP (Homo sapiens) (P98170 whole entry, looked up, the tested form may be a part): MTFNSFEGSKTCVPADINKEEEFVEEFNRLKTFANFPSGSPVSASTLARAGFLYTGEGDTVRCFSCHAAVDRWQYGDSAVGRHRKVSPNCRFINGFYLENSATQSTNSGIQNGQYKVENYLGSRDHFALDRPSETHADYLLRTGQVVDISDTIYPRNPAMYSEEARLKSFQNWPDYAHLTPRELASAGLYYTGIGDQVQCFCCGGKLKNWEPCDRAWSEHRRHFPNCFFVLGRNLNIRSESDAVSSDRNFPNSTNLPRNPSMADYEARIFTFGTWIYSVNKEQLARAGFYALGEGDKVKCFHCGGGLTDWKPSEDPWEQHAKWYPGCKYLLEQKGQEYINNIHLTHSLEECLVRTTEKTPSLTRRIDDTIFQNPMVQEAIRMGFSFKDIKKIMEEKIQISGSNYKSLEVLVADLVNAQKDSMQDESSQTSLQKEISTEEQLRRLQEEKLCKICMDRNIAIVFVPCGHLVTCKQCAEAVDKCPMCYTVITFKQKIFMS
Chain of Dihydroorotate dehydrogenase (quinone), mitochondrial (Plasmodium falciparum (isolate 3D7)) (Q08210 whole entry, looked up): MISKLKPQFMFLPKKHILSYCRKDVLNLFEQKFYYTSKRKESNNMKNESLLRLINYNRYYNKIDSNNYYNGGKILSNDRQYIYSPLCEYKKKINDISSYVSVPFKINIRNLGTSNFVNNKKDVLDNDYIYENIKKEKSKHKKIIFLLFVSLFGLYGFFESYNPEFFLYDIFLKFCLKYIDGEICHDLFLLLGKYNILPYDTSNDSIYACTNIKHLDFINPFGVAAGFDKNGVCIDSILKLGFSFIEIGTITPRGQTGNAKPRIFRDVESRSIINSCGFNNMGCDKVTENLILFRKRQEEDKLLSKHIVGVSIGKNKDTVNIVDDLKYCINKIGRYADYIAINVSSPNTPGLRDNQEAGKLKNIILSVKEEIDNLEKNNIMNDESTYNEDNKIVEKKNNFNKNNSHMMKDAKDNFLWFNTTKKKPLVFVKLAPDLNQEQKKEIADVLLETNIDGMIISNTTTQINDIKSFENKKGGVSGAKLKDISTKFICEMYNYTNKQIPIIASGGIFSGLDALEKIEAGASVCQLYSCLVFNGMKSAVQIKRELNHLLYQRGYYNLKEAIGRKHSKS

As for `CCN(CC)c1ccc(N2CC=CC34O[C@@H]5C=CCOC(=O)[C@@H]5[C@H]3C(=O)N(C(C)CO)[C@@H]4C2=O)cc1` (stereo not given in full), the z-score in experiment [1] is 0.754; in experiment [2], 0.0598; in [3] it was 1.15; in experiment [4] it was -0.262; in [5], 0.469; in experiment [6], 0.382 (inactive). The z-score is -0.809 in [7]; 0.907 in experiment [8]; 0.924 (inactive) in experiment [9]; 0.878 in experiment [10]; -0.746 (inactive) in experiment [11]; 1.3 (inactive) in [12]. The z-score was -0.0464 (inactive) in experiment [14], 1.7 (inactive) in [15], 1.31 (inactive) in experiment [16] and 0.587 in experiment [17]. In addition, the composite z-score in experiment [13] is -0.393 (inactive); in experiment [18], -0.0277; in experiment [19], 0.149 (inactive); with XIP peptide (Xip251-270) it was -1.73.
With `CCCCCN1CC=CC23O[C@@H]4/C=C\CCC(C)OC(=O)C4[C@H]2C(=O)N(CCCO)[C@@H]3C1=O` (stereo not given in full), the z-score in experiment [1] is 1.42; in experiment [2], 0.495; in experiment [3], -1.25; in [4], 0.279; in [5], 0.197; in [6] it was 0.399 (inactive). The z-score is 0.318 in experiment [7]; 0.962 in [8]; 0.427 (inactive) in experiment [9]; 0.605 in experiment [10]; -1.26 (inactive) in experiment [11]; 1.5 (inactive) in experiment [12]. The z-score in experiment [14] was -0.599 (inactive); in experiment [15] it was 1.54 (inactive); in experiment [16], 1.11 (inactive); in [17], 1.4. Moreover, the composite z-score in experiment [13] is 0.564 (inactive); in experiment [18], -0.0351; in experiment [19], 0.156 (inactive); with XIP peptide (Xip251-270), -0.827.
As to `CC1CC/C=C\[C@H]2OC34C=CCN(C(C)C)C(=O)[C@H]3N(C(CO)C(C)C)C(=O)[C@@H]4C2C(=O)O1` (stereo not given in full), the z-score in experiment [1] was 0.252; in [2] it was -0.0224; in experiment [3], 1.4; in experiment [4] it was 0.652; in experiment [5], 0.686; in [6] it was 1.39 (inactive). Moreover, the z-score in experiment [7] is -0.723; in experiment [8], 1.62; in [9], 0.351 (inactive); in experiment [10] it was 0.788; in experiment [11] it was -0.718 (inactive); in experiment [12], 1.15 (inactive). For the same compound, the z-score is -0.488 (inactive) in [14], 1.36 (inactive) in [15], 1.46 (inactive) in [16] and 0.838 in experiment [17]. In addition, the composite z-score in experiment [13] was -1.87 (inactive); in experiment [18], -0.194; in experiment [19] it was 0.0648 (inactive); in the experiment on XIP peptide (Xip251-270), -1.15.
For `C[N+](C)(C)CCCC[C@@H]1NC(=O)[C@H]2C[C@@H](C(=O)NCCCCCN)[C@@H](c3cccc(OCCO)c3)N2C1=O`, the z-score in experiment [1] is 2.1; in experiment [2], -0.468; in experiment [3], -0.433; in experiment [4], -0.649; in [5], 1.31; in experiment [6], 0.0454 (inactive). For the same compound, the z-score is -0.773 in experiment [7]; 0.0601 in [8]; -0.156 (inactive) in experiment [9]; -0.148 in experiment [10]; -0.26 (inactive) in experiment [11]; 1.53 (inactive) in experiment [12]. Moreover, the z-score is -0.286 (inactive) in experiment [14], 0.222 (inactive) in [15], -0.0647 (inactive) in [16] and 0.729 in experiment [17]. The composite z-score in experiment [13] was -0.407 (inactive); in experiment [18] it was -0.163; in [19] it was 0.713 (inactive); with XIP peptide (Xip251-270), 0.608.
As to `O=C1c2ccccc2[C@](Cc2ccccc2I)(C(=O)O)[C@H](c2ccc(CO)cc2)N1Cc1ccccc1Cl`, the z-score is 1 in [1]; -0.504 in experiment [2]; -0.089 in [3]; -1.18 in experiment [4]; -0.172 in experiment [5]; 0.571 (inactive) in experiment [6]. Besides, the z-score in experiment [7] is -0.565; in experiment [8], 0.295; in experiment [9], 0.177 (inactive); in experiment [10] it was 0.722; in experiment [11], -2.78 (inactive); in experiment [12], 1.34 (inactive). For the same compound, the z-score in experiment [14] is -1.29 (inactive); in [15], -0.0031 (inactive); in [16] it was -0.11 (inactive); in experiment [17] it was 0.601. Further, the composite z-score in experiment [13] was -0.812 (inactive); in experiment [18], -0.148; in [19] it was 0.8 (inactive); in the experiment on XIP peptide (Xip251-270), 0.507.
